PfHsp90 set2: growth inhibition of PfHsp90-expressing yeast, primary screen, antimalarial PfHsp90 inhibitor project, S. cerevisiae, BacTiter-Glo luminescence, single point, set 2; BacTiter-Glo ATP, 48 h; yeast lacking PDR1 and PDR3 efflux regulators; 0.32% of 310,000 active; inhibition, % at 9.4 µM;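 active = every replicate shows inhibition above about 80%, whatever the replicate mean, limit read from the data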;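 note: 0% = DMSO neutral controls and 100% = 20 µM radicicol positive controls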
tim10-1 inh: growth inhibitors of tim10-1 mutant yeast, primary screen, luminescence, uHTS. S. cerevisiae tim10-1 ts strain growth, BacTiter-Glo, 24 h. AID 463190, 2010. inhibition, % at 20 µM. 2.2% of 330,000 active;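 active = inhibition of at least 40%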;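 note: mutant grown at 25 °C; 0% = DMSO wells with yeast and 100% = wells holding no yeast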
NALP1 inh: NALP1 inflammasome inhibitors in reconstituted yeast, colorimetric, S. cerevisiae, triplicate retest; 0.61% of 280,000 active; S. cerevisiae NALP1/ASC/caspase-1 growth, X-gal OD620, 72 h; inhibition, % at 10 µM; in the data active = inhibition mostly above about 24%, no sharp cut-off; inactive = mostly below about 32%
NALP3 yeast inh: NALP3 inflammasome inhibitors in reconstituted yeast, primary screen, luminescence, uHTS; Yeast reconstituted NLRP3/ASC/caspase-1, beta-gal luminescence, 24 h; inhibition, % at 10 µM; 0.39% of 330,000 active;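 active = inhibition of 50% or more; inactive = inhibition below 50%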;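 note: plate controls were induced DMSO wells for no effect and uninduced yeast grown without galactose for full effect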
tim23-1 inh: growth inhibitors of tim23-1 mutant yeast, primary screen, luminescence, uHTS; AID 463212, 2010; S. cerevisiae tim23-1 growth, BacTiter-Glo luminescence, 24 h; 1.3% of 330,000 active; inhibition, % at 20 µM;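 active = growth inhibition of the mutant yeast at or above 50%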;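 note: temperature-sensitive mutant grown at 25 °C; plate controls were DMSO-treated mutant yeast for no effect and medium wells lacking yeast for full effect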
TIM10 inh: growth inhibitors of isogenic TIM10 control yeast, primary screen, counter-screen for tim10-1 yeast inhibitor project, luminescence, uHTS; inhibition, % at 10 µM; S. cerevisiae TIM10 strain growth, BacTiter-Glo luminescence, 24 h; AID 463195, 2010; 1.4% of 330,000 active;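 active = inhibition of 40% or more at the single tested concentration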;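 note: wild-type TIM10 isogenic control strain grown at permissive 25 °C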
tim10-1 conf: growth inhibitors of tim10-1 mutant yeast, confirmation, single concentration, luminescence, S. cerevisiae; shares compounds with tim10-1 inh; S. cerevisiae tim10-1 ts strain growth, BacTiter-Glo, 24 h; inhibition, % at 20 µM; 56% of 7,400 active;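 active = inhibition of yeast growth at or above a set limit in either of two repeat tests at 20 µM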;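 note: tim10-1 mutant grown at permissive 25 °C to find synthetic lethal compounds; 0% = DMSO yeast wells and 100% = medium wells without yeast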
tim10 confirm: growth inhibitors of wild-type TIM10 yeast, confirmation, counter-screen for tim10-1 synthetic lethality project, single concentration, luminescence, S. cerevisiae; inhibition, % at 10 µM; 63% of 4,600 active; shares compounds with TIM10 inh; S. cerevisiae tim10 strain growth, BacTiter-Glo luminescence, 24 h;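 active = inhibition of yeast growth at or above a set limit in either of two replicates at 10 µM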;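 note: this counterscreen used the strain with wild-type TIM10; 0% = yeast with DMSO and 100% = medium wells lacking yeast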
tim23-1 confirm: tim23-1 mutant yeast growth inhibitors, confirmation, luminescence, single concentration | shares compounds with tim23-1 inh | S. cerevisiae tim23-1 growth, BacTiter-Glo luminescence, 24 h | inhibition, % at 20 µM | 83% of 4,400 active;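 active = inhibition above about 39% in either of two replicate wells at 20 µM, limit read from the data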;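 note: temperature-sensitive tim23-1 mutant grown at 25 °C; 0% = DMSO wells with yeast and 100% = medium wells without yeast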
Numbers without * were called inactive; . = not tested or not shown. This is a sample that favours compounds with a hit; in the whole collection about 4.2% have one here.

SMILES | PfHsp90 set2 | tim10-1 inh | NALP1 inh | NALP3 yeast inh | tim23-1 inh | TIM10 inh | tim10-1 conf | tim23-1 confirm | others
COc1ccccc1CNC(=O)c1cccc2c1C(=O)N(Cc1cccnc1)C2 | -11 | 26 | -2 | 17 | 12 | -7 | . | .
Cc1ccc(C(=O)Nc2ccc(Br)c(C(F)(F)F)c2)cc1 | . | 75* | 16 | -16 | 67* | 63* | 45* | 62* | tim10 confirm=63*
COc1ccccc1OCCCCN1CCN(c2ccccc2OC)CC1 | 5 | 6 | 47 | 1 | 2 | -2 | . | .
CCOC(=O)C1=CNS(=O)(=O)NC1c1ccc(Br)cc1F (stereo not given) | 1 | 14 | . | . | 29 | -8 | . | .
[O-][n+]1c2c(c3c4non(O)c4ccc31)CCCC2 | -11 | 70* | 14 | 27 | 63* | 61* | 70* | 64* | tim10 confirm=52*
CCn1c(Sc2ccc(N)cc2Cl)nc2ccccc21 | 22 | 47* | 22 | 31 | 66* | 44* | 50* | 47* | tim10 confirm=47*
CCN1CCN(S(=O)(=O)c2ccc(Cl)c(C(=O)NC(C)c3ccccc3Cl)c2)CC1 (stereo not given) | . | 14 | . | 6 | -2 | -1 | . | .
COc1ccccc1-c1cc(-c2cc(Cl)ccc2O)n[nH]1 | . | 20 | 26 | -12 | 17 | 11 | . | .
O=C(Oc1cccc(C(=S)N2CCOCC2)c1)c1ccc([N+](=O)[O-])cc1[N+](=O)[O-] | 0 | 84* | 0 | 16 | 78* | 84* | 84* | 87* | tim10 confirm=90*
O=C(Nc1ccc(S(=O)(=O)N2CCCC2)cc1)c1cccs1 | -19 | 25 | 6 | 13 | 23 | 17 | . | .
CC(=O)Oc1ccc(-c2cccc(C(=O)OCC(=O)N(C)c3ccccc3)c2)cc1 | -3 | 46* | 38 | 42 | 50* | 21 | 34* | 37
Oc1ccccc1Oc1c(F)c(F)nc(N2CCCC2)c1F | 2 | 38 | 31 | 24 | 37 | 39 | . | .
Cc1ccc(C(OCC(O)CNC(C)c2ccccc2)c2ccccc2)cc1 (stereo not given) | 8 | 62* | 15 | 21 | 54* | 59* | 61* | 39* | tim10 confirm=52*
CCOc1ccccc1NC(=O)c1ccc2c(c1)C(=O)N(CC)C2=O | 8 | -5 | 5 | 7 | 0 | -3 | . | .
COc1cc(/C=N/NC(=S)NC2CC3CCC2C3)ccc1O (stereo not given) | -2 | 42* | -12 | -12 | 68* | 49* | 24 | 52* | tim10 confirm=43*
OCCCNc1nc(-c2ccc(Br)cc2)nnc1-c1ccc(Cl)cc1 | 40 | 42* | 34 | 6 | 54* | 12 | 31* | 59*
CCOc1ccc(S(=O)(=O)N/N=C(\C)c2ccc3c(c2)OCO3)cc1 | 17 | 16 | 11 | 11 | 27 | 7 | . | .
Nc1ccc(S(=O)(=O)NN=Cc2ccccc2[N+](=O)[O-])cc1 | 7 | . | . | . | . | . | . | .
COCC1CCN(C(=O)c2cc(COc3ccc(C)c(C)c3)on2)C1 (stereo not given) | 11 | 4 | 3 | 34 | 13 | 3 | . | .
CCCN1C(=O)/C(=C/c2nc3ccccc3c(=O)[nH]2)c2ccccc21 | 6 | 51* | 25 | 11 | 52* | 42* | 36* | 55* | tim10 confirm=16
CNC(=S)N/N=C/c1cn(Cc2c(F)cccc2Cl)c2ccccc12 | -62 | 47* | 20 | 16 | 51* | 57* | 37* | 40* | tim10 confirm=-10
COc1ccc(/C=C/C(=O)c2ccc([N+](=O)[O-])o2)cc1 | 15 | 45* | . | 5 | 79* | 70* | 16 | -4 | tim10 confirm=79*
O=C1/C(=C\c2ccncc2)SC(=S)N1C1CCCCC1 | -17 | 43* | 32 | 15 | 52* | 27 | 23 | 42*
N/C(=N\OC(=O)c1cccs1)c1cccc(Br)c1 | -25 | 57* | 13 | 5 | 80* | 90* | 59* | 51* | tim10 confirm=86*
FC(F)(F)c1cccc(NC(=S)Nc2ccc(Cl)c(Cl)c2)c1 | 9 | 73* | 17 | 5 | 86* | 76* | 82* | 90* | tim10 confirm=73*
SMILES | PfHsp90 set2 | tim10-1 inh | NALP1 inh | NALP3 yeast inh | tim23-1 inh | TIM10 inh | tim10-1 conf | tim23-1 confirm | others
Cc1ccc(NC2=C(Cl)C(=O)OC2OC(=O)c2ccccc2)c(C)c1 (stereo not given) | -1 | 30 | -10 | 16 | 36 | 18 | . | .
Cc1ccc(C(c2cc(Cl)c3cccnc3c2O)N2CCN(C)CC2)cc1 (stereo not given) | 107* | 41* | -8 | 38 | 55* | 8 | 25 | 80*
CCN(CCn1cccn1)C(=O)C1CCC(=O)N(CC2CCCCC2)C1 (stereo not given) | -40 | -5 | 8 | 19 | -2 | 3 | . | .
Nc1nc(-c2ccc3c(c2)OCCO3)c(CC(=O)O)s1 | 12 | -19 | 1 | 15 | 2 | -3 | . | .
COc1ccc(C(=O)OCCCOC(=O)c2ccc(OC)cc2OC)c(OC)c1 | -4 | -6 | 10 | 22 | 14 | -10 | . | .
CCCCn1c(N)c(N(CC)C(=O)c2ccc([N+](=O)[O-])c(C)c2)c(=O)[nH]c1=O | -5 | 19 | 6 | 8 | 29 | -3 | . | .
Cn1cc(Cl)c(C(=O)NC(=S)Nc2sc3c(c2C#N)CCCCC3)n1 | -24 | 12 | -29 | 3 | 23 | 27 | . | .
COC1OC(COCc2ccccc2)C(N)C(OCc2ccccc2)C1OCc1ccccc1 (stereo not given) | 11 | . | . | . | . | . | . | .
Cn1cccc1/C=N/n1c(-c2ccc(C(C)(C)C)cc2)n[nH]c1=S | . | 44* | 13 | 20 | 54* | 37 | 29 | 49*
COc1ccc(C(=O)OCC(=O)c2ccccc2)cc1S(=O)(=O)N1CCOCC1 | . | 24 | 7 | 1 | 30 | 17 | . | .
O=C(NCc1cccs1)C1CCC(=O)N(Cc2cccc(C(F)(F)F)c2)C1 (stereo not given) | -3 | 16 | 24 | 11 | 1 | -4 | . | .
O=C(OCn1ncc(Br)c(Br)c1=O)c1ccc(F)cc1 | 99* | 73* | 9 | 1 | 55* | 71* | 65* | 38 | tim10 confirm=-14
Oc1ccccc1-c1ccn[nH]1 | 4 | -4 | . | 23 | 2 | -10 | . | .
